# Reference: the supplement of paper PMC8728848
# The entries come from a sample that favours the strongest signals as a whole.
# B1: Gal 1 (Mus musculus), P16045 (protein)
# chain: MACGLVASNLNLKPGECLKVRGEVASDAKSFVLNLGKDSNNLCLHFNPRFNAHGDANTIVCNTKEDGTWGTEHREPAFPFQPGSITEVCITFDQADLTIKLPDGHEFKFPNRLNMEAINYMAADGDFKIKCVAFE
# What was measured:
# Test in all cases: glycan array binding signal (z-score within array); higher = stronger binding
# Settings in all cases: glycan notation: IUPAC condensed, linker removed
# [1] = target: Fuc(a1-2)Gal(b1-3)GlcNAc(b1-2)Man(a1-3)[Fuc(a1-2)Gal(b1-3)GlcNAc(b1-2)Man(a1-6)]Man(b1-4)GlcNAc(b1-4)GlcNAc
# Summary of the method: (§1)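 Arrays were curated from the Consortium for Functional Glycomics database, 3228 in total, and kept only where the protein sequence was available. Binding is expressed as a within-array Z-score. This score was averaged across arrays of the same protein sequence at different concentrations or buffers and across linkers, and negative values can be read as non-binding.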
# [2] = target: Fuc(a1-2)Gal(b1-3)GlcNAc(b1-3)Gal(b1-4)Glc
# Summary of the method: as §1
# Fuc(a1-2)Gal(b1-4)GlcNAc = target: Fuc(a1-2)Gal(b1-4)GlcNAc
# Summary of the method: as §1
# [3] = target: Fuc(a1-2)Gal(b1-4)GlcNAc(b1-2)[Fuc(a1-2)Gal(b1-4)GlcNAc(b1-4)]Man(a1-3)[Fuc(a1-2)Gal(b1-4)GlcNAc(b1-2)Man(a1-6)]Man(b1-4)GlcNAc(b1-4)GlcNAc
# Summary of the method: as §1
# [4] = target: Fuc(a1-2)Gal6S(b1-3)GlcNAc
# Summary of the method: as §1
# Fuc(a1-2)[Gal(a1-3)]Gal = target: Fuc(a1-2)[Gal(a1-3)]Gal
# Summary of the method: as §1
# [5] = target: Fuc(a1-2)[Gal(a1-3)]Gal(b1-3)GalNAc
# Summary of the method: as §1
# [6] = target: Fuc(a1-2)[Gal(a1-3)]Gal(b1-4)GlcNAc(b1-2)Man(a1-3)[Fuc(a1-2)[Gal(a1-3)]Gal(b1-4)GlcNAc(b1-2)Man(a1-6)]Man(b1-4)GlcNAc(b1-4)[Fuc(a1-6)]GlcNAc
# Summary of the method: as §1
# [7] = target: Fuc(a1-2)[Gal(a1-3)]Gal(b1-4)GlcNAc(b1-6)GalNAc
# Summary of the method: as §1
# [8] = target: Fuc(a1-2)[Gal(a1-3)]Gal(b1-4)[Fuc(a1-3)]Glc
# Summary of the method: as §1
# [9] = target: Fuc(a1-2)[Gal(a1-3)]Gal(b1-4)[Fuc(a1-3)]GlcNAc(b1-3)GalNAc
# Summary of the method: as §1
# [10] = target: Fuc(a1-2)[GalNAc(a1-3)]Gal(b1-3)GlcNAc
# Summary of the method: as §1
# [11] = target: Fuc(a1-3)[Gal(b1-4)]GlcNAc(b1-2)Man
# Summary of the method: as §1
# [12] = target: Fuc(a1-3)[Gal(b1-4)]GlcNAc(b1-3)Gal(b1-3)[Fuc(a1-4)]GlcNAc
# Summary of the method: as §1
# [13] = target: Fuc(a1-3)[Gal(b1-4)]GlcNAc(b1-3)GalNAc
# Summary of the method: as §1
# [14] = target: Fuc(a1-3)[GalNAc(b1-4)]GlcNAc
# Summary of the method: as §1
# [15] = target: Gal(a1-3)Gal(b1-3)GlcNAc(b1-3)GalNAc
# Summary of the method: as §1
# [16] = target: Gal(a1-3)Gal(b1-4)GlcNAc(b1-2)Man(a1-3)[Gal(a1-3)Gal(b1-4)GlcNAc(b1-2)Man(a1-6)]Man(b1-4)GlcNAc(b1-4)GlcNAc
# Summary of the method: as §1
# Gal(a1-3)GalNAc = target: Gal(a1-3)GalNAc
# Summary of the method: as §1
# Gal(a1-4)Gal(b1-4)Glc = target: Gal(a1-4)Gal(b1-4)Glc
# Summary of the method: as §1
# Gal(b1-2)Gal = target: Gal(b1-2)Gal
# Summary of the method: as §1
# Gal(b1-3)Gal(b1-4)GlcNAc = target: Gal(b1-3)Gal(b1-4)GlcNAc
# Summary of the method: as §1
# [17] = target: Gal(b1-3)GalNAc(a1-3)[Fuc(a1-2)]Gal(b1-4)Glc
# Summary of the method: as §1
# Gal(b1-3)GlcNAc(b1-2)Man = target: Gal(b1-3)GlcNAc(b1-2)Man
# Summary of the method: as §1
# [18] = target: Gal(b1-3)GlcNAc(b1-3)Gal(b1-4)GlcNAc(b1-3)Gal(b1-4)GlcNAc(b1-2)[Gal(b1-3)GlcNAc(b1-3)Gal(b1-4)GlcNAc(b1-3)Gal(b1-4)GlcNAc(b1-6)]Man(a1-6)[Gal(b1-3)GlcNAc(b1-3)Gal(b1-4)GlcNAc(b1-3)Gal(b1-4)GlcNAc(b1-2)Man(a1-3)]Man(b1-4)GlcNAc(b1-4)[Fuc(a1-6)]GlcNAc
# Summary of the method: as §1
# [19] = target: Gal(b1-3)[Neu5Ac(a2-6)]GlcNAc(b1-6)Gal(b1-4)Glc
# Summary of the method: as §1
# Gal(b1-4)GlcNAc(b1-2)Man = target: Gal(b1-4)GlcNAc(b1-2)Man
# Summary of the method: as §1
# [20] = target: Gal(b1-4)GlcNAc(b1-2)[Gal(b1-4)GlcNAc(b1-4)]Man(a1-3)[GlcNAc(b1-4)][Gal(b1-4)GlcNAc(b1-2)Man(a1-6)]Man(b1-4)GlcNAc(b1-4)GlcNAc
# Summary of the method: as §1
# [21] = target: Gal(b1-4)GlcNAc(b1-3)Gal(b1-4)GlcNAc(b1-2)[Gal(b1-4)GlcNAc(b1-3)Gal(b1-4)GlcNAc(b1-6)]Man(a1-6)[Gal(b1-4)GlcNAc(b1-3)Gal(b1-4)GlcNAc(b1-2)Man(a1-3)]Man(b1-4)GlcNAc(b1-4)[Fuc(a1-6)]GlcNAc
# Summary of the method: as §1
# [22] = target: Gal(b1-4)GlcNAc(b1-3)Gal(b1-4)GlcNAc(b1-3)Gal(b1-4)GlcNAc(b1-2)Man(a1-3)[Gal(b1-4)GlcNAc(b1-3)Gal(b1-4)GlcNAc(b1-3)Gal(b1-4)GlcNAc(b1-2)Man(a1-6)]Man(b1-4)GlcNAc(b1-4)GlcNAc
# Summary of the method: as §1
binder,measurement,setting,value
B1,glycan array binding signal (z-score),[1],0.069
same,glycan array binding signal (z-score),[2],-0.229
same,glycan array binding signal (z-score),Fuc(a1-2)Gal(b1-4)GlcNAc,-0.279
same,glycan array binding signal (z-score),[3],0.547
same,glycan array binding signal (z-score),[4],-0.468
same,glycan array binding signal (z-score),Fuc(a1-2)[Gal(a1-3)]Gal,-0.365
same,glycan array binding signal (z-score),[5],-0.363
same,glycan array binding signal (z-score),[6],0.008
same,glycan array binding signal (z-score),[7],-0.106
same,glycan array binding signal (z-score),[8],-0.455
same,glycan array binding signal (z-score),[9],-0.325
same,glycan array binding signal (z-score),[10],-0.394
same,glycan array binding signal (z-score),[11],-0.075
same,glycan array binding signal (z-score),[12],-0.064
same,glycan array binding signal (z-score),[13],-0.264
same,glycan array binding signal (z-score),[14],-0.277
same,glycan array binding signal (z-score),[15],-0.23
same,glycan array binding signal (z-score),[16],4.96
same,glycan array binding signal (z-score),Gal(a1-3)GalNAc,-0.186
same,glycan array binding signal (z-score),Gal(a1-4)Gal(b1-4)Glc,-0.376
same,glycan array binding signal (z-score),Gal(b1-2)Gal,0.468
same,glycan array binding signal (z-score),Gal(b1-3)Gal(b1-4)GlcNAc,-0.195
same,glycan array binding signal (z-score),[17],-0.41
same,glycan array binding signal (z-score),Gal(b1-3)GlcNAc(b1-2)Man,-0.113
same,glycan array binding signal (z-score),[18],2.97
same,glycan array binding signal (z-score),[19],-0.078
same,glycan array binding signal (z-score),Gal(b1-4)GlcNAc(b1-2)Man,-0.253
same,glycan array binding signal (z-score),[20],0.891
same,glycan array binding signal (z-score),[21],3.02
same,glycan array binding signal (z-score),[22],2.85
